# In PubChem BioAssay AID602449 (Sanford-Burnham Center for Chemical Genomics, 2012):
# Screen size: about 360,000 compounds; about 5,000 (1.4%) were called active. The sample holds actives, similar compounds and a random draw of the others, so the mix is not that of the screen. A number with no mark means an inactive call.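 How the source made its calls: active means inhibition of 50% or more, scaled per plate between neutral and stimulator controls; inactive means the rest.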
# Test: blockers of Ca2+-induced mitochondrial swelling – biochemical, isolated mouse mitochondria, absorbance, primary screen (AID 602449);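 further: 0% = DMSO wells given calcium and 100% = 1 mM EGTA wells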
# Conditions: 30 min, at 10 µM, hits give high values
row,Compound,inhibition
1,N#C/C(=C\c1cccnc1)C(=O)Nc1ccc(SC(F)F)cc1,7.2%
2,CC1Sc2ccc(C(=O)NCc3ccccc3Cl)cc2NC1=O (configuration not stated),-1%
3,CCc1ccc(Nc2n[n+](-c3ccccc3)c(-c3cccc(Cl)c3Cl)s2)cc1,57.1% (active)
4,COc1ccc(C(=O)NC2CC(C)(C)Cc3c2cnn3-c2ccccc2C)o1 (configuration not stated),-1.2%
5,CCCCCOc1ccc(CSC2=NCCN2)cc1[N+](=O)[O-],-1.4%
6,CCCc1ccc(OCCNC(=O)c2ccccc2Br)cc1,0.4%
7,O=[N+]([O-])c1ccc(N/N=C/c2ccccc2)cc1,63.2% (active)
8,COc1ccc(NC(=O)CCCN2C(=O)C(c3ccccc3)Oc3cccnc32)cc1 (configuration not stated),1.6%
9,Cc1nc2c(OCC(=O)C(C)(C)C)cccn2c1N(C)Cc1cccs1,2.6%
10,O=C(NCCCc1ccccc1)C1CCC(CNc2c(N3CCCCC3)c(=O)c2=O)CC1 (configuration not stated),0.1%
11,O=S(=O)(Nc1ccccc1N1CCOCC1)c1ccc(Cl)s1,-0.7%
12,Cc1ccccc1C(=O)NC(=S)NC1CC1,1.7%
13,CCCCOC(=O)c1[nH]c(C)c(C(=O)OC)c1C,1.6%
14,COc1cc(NC(=O)c2ccccc2NS(=O)(=O)c2ccc(Cl)s2)cc(OC)c1,67% (active)
15,Cc1ccc(C)c(S(=O)(=O)n2cnc3ccccc32)c1,-3.1%
16,CC(NC(=S)Nc1ccc(OC(F)F)cc1)c1ccc(F)cc1 (configuration not stated),102% (active)
17,CC(Sc1nnc(C2CC2)n1C1CC1)C(=O)Nc1ccc(C(N)=O)cc1 (configuration not stated),0.5%
18,COc1ccc(C)cc1S(=O)(=O)N(CC(=O)Nc1cccc([N+](=O)[O-])c1)c1ccc(C)cc1,0.7%
19,Cc1cc(C(=O)NCCc2ccc(Cl)cc2)n(-c2ccccc2)n1,1%
20,Cc1ccc2cc(CN(c3ccc(C)c(C)c3)S(C)(=O)=O)c(=O)[nH]c2c1,-0.6%
21,O=C(NNC(=O)c1cccc(S(=O)(=O)Nc2ccc(Cl)cc2)c1)c1ccc(=O)[nH]c1,-1.3%
22,COC(=O)c1ccccc1NC(=O)CN(Cc1ccc(Cl)cc1)S(C)(=O)=O,0.4%
23,COc1ccc(NC(=O)COC(=O)c2ccc(NS(=O)(=O)/C=C/c3ccccc3)cc2)cc1,-9%

row,Compound,inhibition
1,O=C(Nc1nc2c(F)cc(F)cc2s1)C1COc2ccccc2O1 (configuration not stated),63.7% (active)
2,Cc1ccc(C(=O)Nc2ccn(C)n2)cc1,1.3%
3,CCNS(=O)(=O)c1ccc(NC(=O)c2cncc(Br)c2)cc1,-1.5%
4,COc1cc(N2CCCC2)c(OC)cc1/C=C(/C#N)c1cccc(Br)c1,1.4%
5,COc1ccc(CNc2ncnc3ccccc23)cc1,70.5% (active)
6,CN(c1ccccc1)S(=O)(=O)c1cccc(NC(=O)Cc2c(F)cccc2Cl)c1,18.1%
7,CCc1nc2c(OCc3ccc(Cl)cc3Cl)cccn2c1N(C)C(=O)C(C)C,-3.5%
8,CC1(C)C2CC=C(/C=N/NC(=O)C3CC3)C1C2 (configuration not stated),-1.7%
9,Cc1c(C)n2c(SCC(=O)NC3CCCC3)nnc2[nH]c1=O,-1.2%
10,O=C(Nc1nnc(SCc2ccccc2Cl)s1)c1cccc([N+](=O)[O-])c1,96.3% (active)
11,O=C(CNC1CCCCC1)NCC1(c2ccccc2)CCCC1,-0.9%
12,CN(C)CCn1c2c(c(SCC(=O)NCc3ccccc3)nc1=O)CCC2,-1%
13,COc1ccc(-n2c(C)cc(C(=O)COC(=O)c3cc(OC)c(OC)cc3NC(=O)c3cccs3)c2C)cc1,3.8%
14,Cc1ccc(-c2nc3c(Cl)cc(C(F)(F)F)cn3c2Cc2cccc(Cl)c2)cc1,4.1%
15,COc1ccc(OC)c(C(=O)NC2CCCc3c2cnn3-c2cc(C)cc(C)c2)c1 (configuration not stated),1.5%
16,CCC(C)(C)NC(=O)CN(C(=O)C(=O)Nc1ccc2c(c1)OCCO2)C(C)(C)CC,-1%
17,O=S(=O)(CCc1nc2ccccc2o1)c1ccc(Cl)cc1,-1.2%
18,COc1cccc(C(=O)Nc2nnc(S(=O)(=O)N3CCOCC3)s2)c1,-1%
19,COCCNC(=S)N1CCC(NC(=O)C23CC4CC(CC(C4)C2)C3)CC1,-2.3%
20,COC(=O)C1CC2=C(CC(C)(C)CC2=O)N(c2ccccc2)C1=O (configuration not stated),-0.8%
21,Cc1nc(N2CCN(c3ccccn3)CC2)c2c(C)c(C(=O)Nc3ccc(F)c(Cl)c3)sc2n1,16.7%
22,O=C(Nc1cccc(C(F)(F)F)c1)c1ccc(N2CCNCC2)c([N+](=O)[O-])c1,69.8% (active)
23,COC(=O)c1c(C)[nH]c(C(=O)/C=C/c2ccc(Cl)cc2)c1C,102% (active)

row,Compound,inhibition
1,CC(C)OCCCNc1ncnc2c1[nH]c1ccc(F)cc12,88.4% (active)
2,COc1ccc(OC)c(S(=O)(=O)N(C)CC(=O)N2CCN(c3ccccc3)CC2)c1,-2.8%
3,CCCCNc1c(-c2cccc(Sc3ccc(OC)cc3)c2)nc2ccccn12,6.5%
4,COc1cc(C(=O)Nc2oc(-c3ccccc3)c(-c3ccccc3)c2C#N)cc(OC)c1OC,61.1% (active)
5,Cc1cc(C)n2nc(C(=O)OCC(=O)N(CCC#N)c3ccc(F)cc3)nc2n1,-0.4%
6,O=C(Nc1nnc(SCc2c(Cl)cccc2Cl)s1)c1cccc([N+](=O)[O-])c1,91.5% (active)
7,COc1ccc(S(=O)(=O)N2CCN(C(C)C(=O)Nc3ccc(C(C)C)cc3)CC2)cc1 (configuration not stated),0.5%
8,Cc1ccc2c(=O)cc(C(=O)NCCc3ccc(S(N)(=O)=O)cc3)oc2c1C,-0.4%
9,O=C(CCC(=O)N1CCN(S(=O)(=O)c2ccc(Cl)cc2)CC1)NCc1cccc(C(F)(F)F)c1,-2.6%
10,CC(=O)Nc1ccc(C(=O)OCC(=O)Nc2ccc([N+](=O)[O-])cc2C(F)(F)F)cc1,36.6%
11,Cc1ccc(C2CCN(C(=S)Nc3cccc(Cl)c3)C2)cc1 (configuration not stated),14.6%
12,CCc1cc2c(SCC(=O)Nc3ncc(Cl)c(C)c3Cl)ncnc2s1,46.1%
13,CCCC[C@@H]1CN=C(N)N1CCCC,1.3%
14,CC1=C(C)CC(C(=O)NC(C)CCc2ccccc2)C(C(=O)O)C1 (configuration not stated),-1.3%
15,O=C(COc1ccc(S(=O)(=O)N2CCOCC2)cc1Cl)N1CCOCC1,0.5%
16,O=C(COC(=O)CNC(=O)c1ccco1)Nc1ccc(F)cc1,-1.2%
17,COc1ccc2oc(-c3cccc(NC(=O)CSc4ccc(Cl)cc4)c3)nc2c1,86.6% (active)
18,CC1=C(C(=O)NC2CC(C)(C)Cc3c2cnn3-c2ccc(C)cc2)OCCO1 (configuration not stated),-0.2%
19,CC/C(O)=C1\C(=O)CC(C)(C)CC1=NCCc1nc2ccccc2[nH]1,-1.5%
20,COC(=O)C1(C)NC(c2ccccc2OC)C2C(=O)N(c3ccccc3)C(=O)C21 (configuration not stated),1.1%
21,CC(=O)NC(CC(=O)Nc1ccc(S(=O)(=O)N2CCOCC2)cc1)c1ccccc1 (configuration not stated),-1.9%
22,O=C1CCC(C(=O)OCC(=O)Nc2ccc(OC(F)F)cc2)=NN1,-0.6%
23,Cc1cc(C)c(SCCc2ccncc2)c(C)c1,90.9% (active)

row,Compound,inhibition
1,COc1cc(Br)c(-c2sc(Nc3ccccc3)n[n+]2-c2ccccc2)cc1OC,1.6%
2,FC(F)Oc1ccccc1NC(=S)Nc1cccc(Cl)c1Cl,50.2% (active)
3,COCCCNC(=O)CN1C(=O)CSc2ccc(S(=O)(=O)N3CCOCC3)cc21,2.1%
4,Cc1ccc(-c2nc(C)sc2CC(=O)OCC(=O)Nc2c(F)cccc2F)cc1,0.8%
5,CC(=O)c1cccc(NC(=O)c2cc(C)nn2-c2ccccc2)c1,-1.3%
6,N#Cc1c(-c2ccccc2)nc(SCc2cccc(C(F)(F)F)c2)[nH]c1=O,49.1%
7,Cc1sc2ncnc(N3CCC(C(=O)NNC(=O)c4ccc(F)cc4)CC3)c2c1C,0.7%
8,CCN(CC)C(=O)Oc1ccc(OC(=O)N(CC)CC)cc1,-0.8%
9,COc1cccc(NC(=O)Nc2nnc(N3CCCCC3C)s2)c1 (configuration not stated),0.5%
10,O=C1CCCN1CCCNC(=S)Nc1ccc(F)c(Cl)c1,96.1% (active)
11,CCCCN1C(=O)C(=O)N(CC(=O)Nc2cccc(C(C)=O)c2)C1=O,0.4%
12,S=C(NCCc1ccccc1)NCc1ccccc1Cl,69.8% (active)
13,CN(C)C(CNC(=O)CCCOc1ccccc1)c1ccco1 (configuration not stated),1%
14,O=C(NCCc1ccccc1)C1CC1,-0.4%
15,COc1ccc(NC(=O)CN(C)C(=O)c2cccc(S(=O)(=O)N3CCN(c4ccccc4)CC3)c2)cc1,1.3%
16,COc1ccc(C2(C)ON(c3ccccc3C(F)(F)F)C2=O)cc1 (configuration not stated),-1.7%
17,COc1ccc(S(=O)(=O)Nc2ccc3oc(C)c(C(C)=O)c3c2)cc1,93.4% (active)
18,CN1CCN(c2ccc([N+](=O)[O-])c(Sc3nc4ccccc4[nH]3)c2)CC1,-0.9%
19,CCC(C(=O)NC(C)(C)C)n1c(-c2ccccc2)nc2ccccc21 (configuration not stated),1.2%
20,O=C(/C=C/c1ccc(F)cc1)Nc1cccc(S(=O)(=O)Nc2cccc(C(F)(F)F)c2)c1,92.8% (active)
21,OC(COc1ccc(CN2CCSCC2)cc1)CN1CCCCC1 (configuration not stated),1.1%
22,CCCCCc1c(-c2cccc(Br)c2)ncn1CCc1ccccc1OC,1.3%
23,CCCc1nc2c(c(=O)c3ccccc3n2C)c(=O)n1C1CCCCCC1,77.9% (active)
